Screening results deposited in PubChem BioAssay by several laboratories.
DTT redox prof: compounds producing H2O2 with reducing agent – biochemical, NIH compound library profiling, artefact control for MLSCN library redox annotation, primary screen | DTT-dependent redox cycling H2O2, phenol red/HRP absorbance; 100% = 100 µM peroxide control, 0% = buffer | activation, % at 10 µM | actives 0.03% (n = 200,000);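 active = activation of at least 50% relative to the plate's high and low controls in the primary single-dose screen; inactive = activation below 50%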;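 also: compound incubated with DTT at 0.8 mM final as the reducing agent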
Wee1 stabilizer: human Wee1 degradation inhibition, primary screen; HeLa Luc-Wee1K328M stability, luciferase luminescence; 100% = proteasome inhibitor MG132 effect; reporter increase, % at 5 µM; actives 1.2% (n = 220,000); AID 1321;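 active = activation above the mean of all tested compounds plus 3 SD, set per screening run, cut at about 8.8% in these data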;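 also: cells exposed to compound for 20 h before luminescence read; 0% = DMSO alone and 100% = MG132 at 30 µM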
Hsp70 act: switches on Hsp70 transcription. actives 0.04% (n = 200,000). activation, % at 10 µM. AID 1203. HeLa Hsp70 promoter luciferase reporter, luminescence; scaled: vehicle 0, proteasome-inhibitor control 100%;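 active = activation above the mean across all tested compounds plus 3 SD, cutoff set per campaign, cut at about 5.5% in these data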;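 also: 100% = MG132 at 30 µM as the positive control and 0% = DMSO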
HSV augment: HSV replication enhancement; actives 0.005% (n = 220,000); maximum fold increase; AID 1956; HSV replication augmentation in cells, fold increase; in the data active = maximum fold increase above about 1.5; tested in PC3 cells
p97 inhibitor: blocks human p97 ATPase activity; recombinant p97 ATPase, Kinase-Glo ATP luminescence, 3 h; inhibition, % at 8 µM; actives 0.42% (n = 220,000); in the data active = inhibition above about 15%;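 also: 0% = DMSO vehicle and 100% = wells lacking enzyme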
Target sequence (P55072 whole entry, looked up): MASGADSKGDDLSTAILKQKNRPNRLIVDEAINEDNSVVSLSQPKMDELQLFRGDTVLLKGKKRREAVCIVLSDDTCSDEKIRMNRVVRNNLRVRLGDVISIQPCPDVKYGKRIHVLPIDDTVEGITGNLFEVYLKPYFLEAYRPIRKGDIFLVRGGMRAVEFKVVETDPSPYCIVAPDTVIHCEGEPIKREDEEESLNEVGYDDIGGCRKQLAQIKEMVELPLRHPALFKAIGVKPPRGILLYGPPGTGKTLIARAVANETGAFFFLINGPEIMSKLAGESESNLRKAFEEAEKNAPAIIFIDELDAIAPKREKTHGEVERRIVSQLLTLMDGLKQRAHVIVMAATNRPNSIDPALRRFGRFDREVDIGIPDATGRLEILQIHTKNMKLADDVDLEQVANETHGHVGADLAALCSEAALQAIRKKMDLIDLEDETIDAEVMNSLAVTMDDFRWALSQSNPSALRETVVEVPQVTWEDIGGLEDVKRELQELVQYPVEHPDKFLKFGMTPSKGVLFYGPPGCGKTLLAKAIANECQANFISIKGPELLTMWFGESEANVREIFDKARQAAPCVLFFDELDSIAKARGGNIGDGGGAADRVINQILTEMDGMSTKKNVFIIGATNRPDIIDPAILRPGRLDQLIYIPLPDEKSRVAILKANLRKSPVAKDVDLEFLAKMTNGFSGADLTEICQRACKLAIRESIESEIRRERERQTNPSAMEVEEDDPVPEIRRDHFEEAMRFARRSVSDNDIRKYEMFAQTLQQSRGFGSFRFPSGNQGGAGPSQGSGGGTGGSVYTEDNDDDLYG
Wee1 stab conf: human Wee1 degradation inhibition, confirmation; AID 1410; activation, % at 5 µM; shares compounds with Wee1 stabilizer; HeLa Luc-Wee1K328M degradation, luminescence; vehicle 0%, proteasome-blocked wells 100%; actives 4% (n = 1,100); in the data active = activation above about 8.9%
Starred values were filed as active, the others as inactive; i = inactive; . = no result shown. Compounds with a hit are over-represented: about 1.6% of the library has one in this group of screens.

SMILES	DTT redox prof	Wee1 stabilizer	Hsp70 act	HSV augment	p97 inhibitor	Wee1 stab conf
COc1ccc(C(C(=O)Nc2ccc(C(C)C)cc2)N(Cc2ccco2)C(=O)CC2NC(=O)NC2=O)cc1 (configuration not stated)	-0.4	15.8*	-0.1	i	0.5	3.6
O=C(CCS(=O)(=O)c1ccccc1)Nc1ccc(N2CCOCC2)cc1	-0.7	11.4*	0.3	i	5.1	-2.3
CCC1CCCCN1C(=O)c1ccccc1OC1CCN(S(C)(=O)=O)CC1 (configuration not stated)	0.3	3.5	-0.1	i	-7.1	.
Cc1ccc(NC(=S)N(CCN2CCOCC2)Cc2ccccc2F)cc1Cl	-0.1	-3.8	-0.2	i	-1.3	.
C=CCNCCCOc1ccc(C(C)(C)c2ccccc2)cc1	0.1	12.9*	-0.1	i	-0.8	-1.2
CC1=CC(c2ccccc2)n2nnnc2N1 (configuration not stated)	.	11.6*	.	i	1.5	3.8
CCCCOc1ccc(-c2[nH]ncc2C=O)cc1	-0.2	14.8*	0.1	i	3.8	5.3
FC(F)(F)c1ccc(Oc2ccccc2Cl)nc1	-0.2	-0.4	0.0	i	-2.1	.
O=C(CC1NCCNC1=O)Nc1ccc2c(c1)OCO2 (configuration not stated)	-1.4	-1.4	0.2	i	1.2	.
CN(c1ccccc1)S(=O)(=O)c1ccc(C(=O)Nc2nnc(C3CC3)s2)cc1	.	-1.1	.	i	-1.5	.
COc1ccc(CCC(=O)Nc2sccc2C#N)cc1	-0.1	11.8*	0.0	i	4.5	0.1
CS(=O)(=O)NN1C(=O)c2ccccc2NC1c1cccc2cccnc12 (configuration not stated)	-0.7	0.5	-0.1	i	-2.6	.
COc1ccc(-c2noc(CN(C)Cc3ccc(C)o3)n2)cc1	-1.2	12.4*	0.7	i	-0.4	2.7
C/C(=N\NC(=O)c1csc(C)c1C)c1ccc(Cl)s1	1.3	11.7*	0.2	i	5.2	2.0
Cc1csc(SCC(=O)Nc2cc(S(=O)(=O)N3CCCC3)ccc2Cl)n1	2.2	12.6*	-0.1	i	3.9	1.3
CC(NC(=O)Nc1ccccn1)N1C(=O)C2C3C=CC(C3)C2C1=O (configuration not stated)	4.8	0.2	-0.2	i	0.6	.
COc1ccc(/C=C/C(=O)NC(=S)NNC(=O)c2cccnc2)cc1	-0.1	16.8*	-0.1	i	2.8	-2.1
c1ccc(-n2cnnc2SCc2cn3ccsc3n2)cc1	1.8	13.0*	0.1	i	7.0	1.4
CCOC(=O)c1cccc(NC(=O)CCNS(=O)(=O)c2ccc3c(c2)CCN3C(=O)CC)c1	-2.4	1.0	-0.3	i	-0.3	.
CNc1c([N+](=O)[O-])ncn1C	0.2	0.4	-0.2	i	6.1	.
CSc1ccc(/C=C/C(=O)c2ccc(O)cc2)cc1	0.0	-0.4	0.0	i	-3.5	.
C/C(=N\NC(=O)c1cccc(S(=O)(=O)N2CCOCC2)c1)c1ccco1	.	0.3	.	i	6.3	.
CCCCn1c(N2CCC(Cc3ccccc3)CC2)nc2c1c(=O)[nH]c(=O)n2C	-1.1	12.9*	0.0	i	-2.7	1.8
CCn1c2ccccc2c2cc(NC(=O)CSc3nnc(-c4ccccc4)o3)ccc21	0.3	-1.0	-0.4	i	7.0	.
Cc1ccsc1/C=C1/CN(C)Cc2c1nc1ccccc1c2C(=O)O	.	11.1*	.	i	8.1	-0.7
SMILES	DTT redox prof	Wee1 stabilizer	Hsp70 act	HSV augment	p97 inhibitor	Wee1 stab conf
Cc1ccc(NC(=O)NCc2c(C)nn(C)c2C)cc1Cl	-1.4	17.7*	-0.3	i	1.0	4.3
CCN(CC)CCOC(=O)C1(c2ccccc2)CCOCC1	1.3	13.9*	0.0	i	5.9	0.4
CC(C)CC(=O)Nc1ccc(-c2nc3ccccc3c(=O)[nH]2)cc1	0.4	13.4*	0.1	i	-5.6	-1.2
CCN(CC)S(=O)(=O)c1cccc(-c2nnc(SCC(=O)NC3CCCCCC3)n2N)c1	0.2	2.4	-0.5	i	0.4	.
CC(Cc1cccnc1)NC(=O)CCc1nnc(-c2ccccc2)o1 (configuration not stated)	-1.1	18.9*	0.2	i	3.8	4.0
CCCn1c(=O)c(C(=O)OCC)c(O)c2cc(Br)ccc21	-0.8	2.4	0.1	i	2.0	.
N#C/C(=C(/O)c1ccc([N+](=O)[O-])o1)c1nc2ccccc2[nH]1	.	2.0	.	.	6.0	.
O=C(N/N=C/c1ccc2ncccc2c1)c1ccco1	0.2	12.6*	-0.1	i	-9.2	-4.0
O=C(OCC(=O)N1CCc2ccccc2C1)c1cc(=O)[nH]c2ccccc12	.	16.0*	.	i	-0.2	-1.1
Nc1cccc2nsnc12	.	2.1	.	i	5.9	.
Cc1[nH][nH]c(=O)c1C(c1ccc(-c2ccc(F)cc2)o1)c1c(C)[nH][nH]c1=O	-0.5	-1.3	-0.1	i	9.3	.
COc1ccc(/C=N/NC(=O)CN(C2=NS(=O)(=O)c3ccccc32)c2ccccc2)cc1OC	-0.2	0.9	-0.1	i	4.2	.
Cc1ccc(C2C3=C(CCCC3=O)OC3=C2C(=O)CCC3)cc1	-0.6	4.5	-0.2	i	-6.8	.
CCc1ccc(NC(=O)Nc2cccc(OC)c2)cc1	-0.5	12.1*	0.2	i	-0.2	3.1
Cc1nc(N)sc1-c1csc(Nc2ncccn2)n1	-1.7	0.7	0.3	i	6.3	.
CCOC(=O)C1=C(C)NC(=O)NC1c1ccc([N+](=O)[O-])o1 (configuration not stated)	.	0.3	.	i	4.3	.
CCC1CCCCN1C(=S)NC1CCCCC1 (configuration not stated)	-0.3	13.9*	-0.4	i	0.3	0.7
CCc1ccc(S(=O)(=O)Nc2cc(SCC(=O)O)c(O)c3ccccc23)cc1	-0.7	-0.9	0.1	i	7.0	.
CN(CC(=O)N1CCc2ccccc21)S(=O)(=O)c1cccs1	1.0	13.8*	0.3	i	6.5	4.1
COc1ccc(OC)c(-n2c(SCC(=O)Nc3cc(C)on3)nnc2-c2c[nH]c3ccccc23)c1	-0.8	2.3	0.0	i	-1.3	.
CC(NC(=O)CCc1nnc(-c2ccccc2)o1)c1ccccc1 (configuration not stated)	0.4	3.7	-0.2	i	2.8	.
N#C/C(C(=O)N1CCOCC1)=C1/SC(Cc2ccccc2Cl)C(=O)N1c1ccccc1 (configuration not stated)	0.6	11.4*	-0.3	i	3.5	-0.2
CCc1nc(NCc2ccccn2)c2oc3ccccc3c2n1	.	.	.	i	.	.
COC(=O)c1sc(-c2ccc(Cl)cc2)cc1NC(=O)COCC(=O)O	.	-0.6	.	i	-1.3	.
